Among the data in the supplement of paper PMC10127200 are Euclidean distance values, retold here.

Structures can show the parent of a compound that is named as a salt.

This assay has as its system A549. The experiment in a line: Euclidean distance of Cell Painting phenotypic profile (signed KS, 77 features) to DMSO centroid (dimensionless distance); 5 or 10 uM (library dependent); higher = stronger phenotypic change vs DMSO (phenoactivity). The settings on record: 48 h. Put shortly:
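At 10 or 5 uM, as set by the library, and 0.1% DMSO final, compounds were applied for 48 h to five cancer lines and one healthy fibroblast line. Stained cells were imaged confocally at 20X in 9 fields per well, and Harmony extracted 77 features scored as signed Kolmogorov-Smirnov statistics against vehicle wells on the same plate. Profiles underwent plate-position correction, correlation weighting and replicate averaging at the top dose. Phenoactivity is the Euclidean distance from each such profile to the median vehicle profile.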
As for `C[C@@H]1CN(CC(=O)Nc2ccc3c(c2)Cc2cccc(-c4cc(=O)cc(N5CCOCC5)o4)c2S3)C[C@H](C)O1`, the Euclidean distance was 1.25.

With `N=c1ccn2c(n1)O[C@H]1[C@H](O)[C@@H](CO)O[C@H]12` [Cyclocytidine HCl], the Euclidean distance stood at 2.7.

Regarding `CC(C)[C@H](O)C(=O)N[C@@H](C)C(=O)N[C@@H]1C(=O)N(C)CCc2ccccc21`, the Euclidean distance came to 1.34.

In the case of `Cc1ccc2c(=O)c3cccc(CC(=O)O)c3oc2c1C` [DMXAA (Vadimezan)], the Euclidean distance worked out at 0.921.

Turning to `CCc1c(C(=O)NCCc2ccc(N3CCCCC3)cc2)[nH]c2ccc(Cl)cc12`, the Euclidean distance turned out to be 1.48.

`CC(C)C[C@@H](C(=O)N[C@H](C(=O)OC1CCCC1)c1ccccc1)[C@H](O)C(=O)NO` [Tosedostat (CHR2797)] had an Euclidean distance of 1.35.

For the compound `C=CCn1c(=O)c2cnc(Nc3ccc(N4CCN(C)CC4)cc3)nc2n1-c1cccc(C(C)(C)O)n1`, the Euclidean distance came to 2.56.

With `Cc1cc(NC(=O)Nc2ccc(N(C)C)cc2)c2cc(F)cc(F)c2n1`, the Euclidean distance turned out to be 1.16.

`COc1ccc2cc(C(=O)O)ccc2c1` [6-Methoxy-2-naphthoic acid] had an Euclidean distance of 0.63.

`CCCCOc1c(C(=O)c2c(F)cc(C)cc2F)c[nH]c2nncc1-2` showed an Euclidean distance of 2.16.

Turning to `O=C(NOCC(O)CO)c1cc(Br)c(F)c(F)c1Nc1ccc(I)cc1F` (configuration not stated), the Euclidean distance was 2.76.

`CCOC(=O)[C@H](CCc1ccccc1)N[C@H]1CCCN2CCC[C@@H](C(=O)O)N2C1=O` [Cilazapril Monohydrate] showed an Euclidean distance of 1.31.

In the case of `CCC(=O)O[C@]1(C(=O)CCl)[C@@H](C)C[C@H]2[C@@H]3CCC4=CC(=O)C=C[C@]4(C)[C@@]3(F)[C@@H](O)C[C@@]21C` [Clobetasol propionate], the Euclidean distance came out at 2.17.

In turn, `Clc1ccc(C2(c3ccc(-c4cn[nH]c4)cc3)CCNCC2)cc1` yielded an Euclidean distance of 3.29.

`COc1cc(NS(=O)(=O)c2ccc(N)cc2)nc(OC)n1` [Sulphadimethoxine] returned an Euclidean distance of 1.11.

With `Nc1cccc(-c2cc3c(Oc4cccc(O)c4)ncnc3[nH]2)c1`, the Euclidean distance worked out at 3.48.

`C=CCc1cc(OC)c(O)c(C(=O)NCCO)c1` [Alibendol] yielded an Euclidean distance of 0.655.

For the compound `NS(=O)(=O)c1cc2c(cc1Cl)NCNS2(=O)=O` [Hydrochlorothiazide], the Euclidean distance stood at 1.08.

`CCCc1nc2c(C)cc(-c3nc4ccccc4n3C)cc2n1Cc1ccc(-c2ccccc2C(=O)O)cc1` [Telmisartan] had an Euclidean distance of 0.747.

In the case of `CCCNC(=O)Nc1ccc(Oc2ncnc3cc(OC)c(OC)cc23)cc1Cl`, the Euclidean distance came out at 0.789.

As for `COc1cc(Nc2nc3ccccc3nc2NS(=O)(=O)c2ccc(NC(=O)c3ccc(C)c(OC)c3)cc2)cc(OC)c1`, the Euclidean distance is 1.26.

`C[C@@]1(c2cc(-c3cncnc3)c(F)cc2F)CCSC(N)=N1` displayed an Euclidean distance of 1.07.

`CCCCCCCCCCCCc1ccc(S(=O)(=O)Nc2nncs2)cc1` registered an Euclidean distance of 1.57.

Turning to `Cc1ccc(-n2nc(C(C)(C)C)cc2NC(=O)Nc2ccc(OCCN3CCOCC3)c3ccccc23)cc1` [BIRB 796 (Doramapimod)], the Euclidean distance came out at 0.959.

For the compound `O=S(=O)(NCCNC/C=C/c1ccc(Br)cc1)c1cccc2cnccc12`, the Euclidean distance is 1.32.

`CCOC(=O)CCNc1cc(N2CCc3ccccc3CC2)nc(-c2ccccn2)n1` had an Euclidean distance of 2.58.

As to `NC(=O)Nc1cc(-c2cccc(F)c2)sc1C(=O)N[C@H]1CCCNC1`, the Euclidean distance came to 3.15.

`CNC(=O)CN(CCN(CCN(CC(=O)[O-])CC(=O)NC)CC(=O)[O-])CC(=O)[O-].[Gd+3]` [Gadodiamide] gave an Euclidean distance of 1.55.

Consider `COc1ccc2[nH]c([S@@+]([O-])Cc3ncc(C)c(OC)c3C)nc2c1` [NEXIUM (esomeprazole magnesium)], for which the Euclidean distance stood at 0.829.

`CC(C)(C)NCC(O)COc1cccc2c1CC(O)C(O)C2` (configuration not stated) [Nadolol] registered an Euclidean distance of 1.38.

`C[C@@H]1C(=O)O[C@H]2C[C@@]34[C@H]5C[C@@H](C(C)(C)C)[C@]36[C@@H](OC(=O)[C@@H]6O)O[C@@]4(C(=O)O5)[C@]21O` [Ginkgolide A] gave an Euclidean distance of 1.51.

On to `CS(=O)(=O)c1cccc(CNc2nc(Nc3ccc4c(c3)CCC(=O)N4)ncc2C(F)(F)F)c1`, for which the Euclidean distance stood at 2.6.
